High-throughput results: PubChem, several laboratories
Mdm2-MdmX inh = inhibitors of human Mdm2-MdmX association, primary screen, cell-based, luminescence, split luciferase, SaOS-2, uHTS. Protein Mdm4 (Homo sapiens) + E3 ubiquitin-protein ligase Mdm2 (Homo sapiens), …. SaOS-2 split-luciferase Mdm2/MdmX complementation. inhibition, % at 8 µM. 330,000 compounds, 3% hits. AID 485346, 2010;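 active = inhibition of at least 50% at 8 µM in the primary screen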
Shn3 inh set2 = reduction of Shn3 3'UTR firefly luciferase signal, primary screen, Schnurri-3 inhibitor project, cell-based, Clone20 osteoblasts, set 2; Clone20 osteoblast Shn3 3'UTR firefly luciferase, 24 h; inhibition, % at 12.5 µM; 360,000 compounds, 0.52% hits; AID 588674, 2011;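 active = mean inhibition of at least 75% with every replicate also reaching 75%; inconclusive = mean inhibition at least 75% but some replicate below; inactive = mean inhibition below 75%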
697 NFkB inh = inhibitors of PMA/ionomycin-induced NF-kB reporter, 697 cells, primary screen, B-cell NF-kB inhibitor project, cell-based, luminescence, uHTS. 697 B-cell NF-kB luciferase reporter, 16 h. inhibition, % at 4 µM. 330,000 compounds, 0.33% hits; in the data active = inhibition above about 35%
Gli-Sufu block = Gli-Sufu pathway antagonists, primary screen, luciferase luminescence, Sufu-KO-LIGHT cells, uHTS; Sufu-KO-LIGHT fibroblasts, Gli luciferase reporter luminescence; inhibition, % at 5 µM; 340,000 compounds, 0.74% hits;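 active = inhibition above about 55%, limit read from the data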
Jurkat NFkB inh = inhibitors of induced NF-kB luciferase reporter, primary screen, TCR NF-kB activation inhibitor project, cell-based, luminescence, uHTS | inhibition, % at 4 µM | AID 435003, 2010 | Jurkat, PMA/ionomycin-induced NF-kB luciferase reporter | 330,000 compounds, 0.53% hits; in the data active = inhibition above about 50%
Mdm2-MdmX conf = Mdm2-MdmX complex disruptors, retested hits, confirmation, luminescence, single concentration; shares compounds with Mdm2-MdmX inh; Mdm2-MdmX binding, luminescent assay; inhibition, % at 8 µM; 10,000 compounds, 55% hits; AID 489028, 2010; in the data active = inhibition above about 40%
FLuc counter = full-length luciferase signal inhibition, confirmation, counter-screen for Mdm2/MdmX interaction inhibitor project, cell-based, single concentration, SaOS-2; AID 504607, 2011; inhibition, % at 8 µM; shares compounds with Mdm2-MdmX inh; 6,200 compounds, 77% hits; SaOS-2 full-length luciferase counterscreen, luminescence;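 active = mean inhibition at 8 µM reaching about 37%, which flags the compound as non-specific, limit read from the data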;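 also: p53-null SaOS-2 cells with luciferase driven by a doxycycline-inducible promoter; compound on cells about two nights before reading with doxycycline added after day one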
Hits are given with their value. Sampled rows, rich in hits. Any-hit rate of the full collection: about 3.8%.

CC1CCCN(CCCNC(=O)c2ccc3c(c2)N(Cc2ccccc2F)C(=O)c2ccccc2S3(=O)=O)C1 (stereo not given) was read as Mdm2-MdmX inh 64, Shn3 inh set2 inactive, 697 NFkB inh inactive, Gli-Sufu block inactive, Jurkat NFkB inh inactive, Mdm2-MdmX conf inactive and FLuc counter 51.
For COc1cccc(C#Cc2c(C=O)n(C)c3ccccc23)c1 the results were Mdm2-MdmX inh 66, Shn3 inh set2 inactive, 697 NFkB inh inactive, Gli-Sufu block inactive, Jurkat NFkB inh inactive, Mdm2-MdmX conf inactive and FLuc counter 70.
Screening Cn1nc(C(=O)NC(C)(C)C)c2ccccc21 returned Mdm2-MdmX inh inactive, Shn3 inh set2 inactive, 697 NFkB inh inactive, Gli-Sufu block inactive and Jurkat NFkB inh inactive.
COc1ccc(NC(=O)Cn2nnc(C(=O)Nc3ccc(F)c(Cl)c3)c2N)cc1 was read as Mdm2-MdmX inh 59, Shn3 inh set2 inactive, 697 NFkB inh inactive, Gli-Sufu block inactive, Jurkat NFkB inh inactive, Mdm2-MdmX conf inactive and FLuc counter 83.
`C[C@@H]1CN([C@@H](C)CO)C(=O)c2cc(NC(=O)C3CC3)ccc2O[C@@H]1CN(C)C(=O)NC1CCCCC1` gave Mdm2-MdmX inh inactive, Shn3 inh set2 inactive, 697 NFkB inh inactive, Gli-Sufu block inactive and Jurkat NFkB inh inactive.
`Cc1cccc(C)c1NC(=O)c1nc(S(=O)(=O)Cc2ccccc2)ncc1Cl` gave Mdm2-MdmX inh 68.1, Shn3 inh set2 96.3, 697 NFkB inh inactive, Gli-Sufu block inactive, Jurkat NFkB inh inactive, Mdm2-MdmX conf 97.7 and FLuc counter inactive.
`CSc1ccc(S(=O)(=O)NCC(=O)OCC(=O)N2CCCCC2C)cc1[N+](=O)[O-]` (stereo not given) gave Mdm2-MdmX inh inactive, Shn3 inh set2 inactive, 697 NFkB inh inactive, Gli-Sufu block inactive and Jurkat NFkB inh inactive.
For O=C(/C=C/C(=O)NCc1cccs1)NCc1cccs1 the results were Mdm2-MdmX inh 62, Shn3 inh set2 inactive, 697 NFkB inh inactive, Gli-Sufu block inactive, Jurkat NFkB inh inactive and Mdm2-MdmX conf inactive.
`O=[N+]([O-])c1cccc(-c2nc(-c3cccs3)c(-c3cccs3)[nH]2)c1` gave Mdm2-MdmX inh inactive, Shn3 inh set2 inactive, 697 NFkB inh inactive, Gli-Sufu block inactive and Jurkat NFkB inh inactive.
`O=C(Nc1ccc(-c2nc3ccccc3[nH]2)cc1)c1ccco1` gave Mdm2-MdmX inh inactive, Shn3 inh set2 inactive, 697 NFkB inh inactive, Gli-Sufu block inactive and Jurkat NFkB inh inactive.
`COC(=O)c1sc(N)c(C(=O)OC)c1COC(=O)[C@@H](NS(=O)(=O)c1cccc(Cl)c1)C(C)C` gave Mdm2-MdmX inh 54, Shn3 inh set2 inactive, 697 NFkB inh inactive, Gli-Sufu block inactive, Jurkat NFkB inh inactive and Mdm2-MdmX conf inactive.
Screening Cc1cccc(CC(Cc2nc3ccccc3[nH]2)c2nc3ccccc3[nH]2)c1 (stereo not given) returned Mdm2-MdmX inh 75.2, Shn3 inh set2 inactive, 697 NFkB inh inactive, Gli-Sufu block inactive, Jurkat NFkB inh inactive and Mdm2-MdmX conf inactive.
`CNC(=S)N/N=C1\C(=O)c2cccc3cccc1c23` gave Mdm2-MdmX inh 86.8, Shn3 inh set2 inactive, 697 NFkB inh inactive, Gli-Sufu block inactive, Jurkat NFkB inh inactive and Mdm2-MdmX conf inactive.
CC1(C)C(=O)C=CC(=O)C(C)(C)C(=O)C=CC(=O)C(C)(C)C2=CC=C(O2)C(C)(C)C(=O)C=CC1=O was read as Shn3 inh set2 inactive and Gli-Sufu block inactive.
COc1ccc(Cl)cc1NC(=O)c1nnn(CC(=O)Nc2cc(C)cc(C)c2)c1N was read as Mdm2-MdmX inh 94, Shn3 inh set2 inactive, 697 NFkB inh inactive, Gli-Sufu block inactive, Jurkat NFkB inh inactive, Mdm2-MdmX conf 57 and FLuc counter 55.
For COc1ccc(OC)c(N(CC(=O)N2CCN(Cc3ccccc3)CC2)S(C)(=O)=O)c1 the results were Mdm2-MdmX inh inactive, Shn3 inh set2 inactive, 697 NFkB inh inactive, Gli-Sufu block inactive and Jurkat NFkB inh inactive.
Screening COc1ccc(C(C(=O)NC2CCCCC2)N(Cc2cccnc2)C(=O)c2snc(C(N)=O)c2N)cc1 (stereo not given) returned Mdm2-MdmX inh inactive, Shn3 inh set2 inactive, 697 NFkB inh inactive, Gli-Sufu block inactive and Jurkat NFkB inh inactive.
`Cc1ccnc(SCC(=O)c2cc3ccccc3o2)n1` gave Mdm2-MdmX inh inactive, Shn3 inh set2 inactive, 697 NFkB inh inactive, Gli-Sufu block inactive and Jurkat NFkB inh inactive.
Screening Cc1cc(C)cc(OCC(=O)NNC(=O)c2ccccn2)c1 returned Mdm2-MdmX inh 50.4, Shn3 inh set2 inactive, 697 NFkB inh inactive, Gli-Sufu block inactive, Jurkat NFkB inh inactive and Mdm2-MdmX conf inactive.
`CCC(=O)Nc1cc2nn(-c3ccc(C)cc3)nc2cc1C` gave Mdm2-MdmX inh 67, Shn3 inh set2 inactive, 697 NFkB inh inactive, Gli-Sufu block inactive, Jurkat NFkB inh inactive, Mdm2-MdmX conf 67 and FLuc counter 146.
Screening O=C(N/N=C/c1cc([N+](=O)[O-])ccc1N1CCNCC1)c1ccc([N+](=O)[O-])cc1 returned Mdm2-MdmX inh 100.7, Shn3 inh set2 inactive, 697 NFkB inh inactive, Gli-Sufu block inactive, Jurkat NFkB inh inactive, Mdm2-MdmX conf 41.3 and FLuc counter inactive.
Screening Cc1ccccc1C(=O)N1CCN(c2ccccn2)CC1 returned Mdm2-MdmX inh inactive, Shn3 inh set2 inactive, 697 NFkB inh inactive, Gli-Sufu block inactive and Jurkat NFkB inh inactive.
Screening CCC(=O)Nc1cccc(-c2ccc(N3CCN(C)CC3)nn2)c1 returned Mdm2-MdmX inh inactive, Shn3 inh set2 inactive, 697 NFkB inh inactive, Gli-Sufu block inactive and Jurkat NFkB inh inactive.
Cc1nnc(NC(=O)c2nc(S(=O)(=O)Cc3ccccc3)ncc2Cl)s1 was read as Mdm2-MdmX inh 85.2, Shn3 inh set2 91.5, 697 NFkB inh inactive, Gli-Sufu block inactive, Jurkat NFkB inh inactive and Mdm2-MdmX conf inactive.
For CCC1(c2ccc(F)cc2)NC(=O)N(CC(=O)NC2CCCC(C)C2C)C1=O (stereo not given) the results were Mdm2-MdmX inh inactive, Shn3 inh set2 inactive, 697 NFkB inh inactive, Gli-Sufu block inactive and Jurkat NFkB inh inactive.
CCOC(=O)c1ccc(N2C(=O)c3n[nH]c(C)c3C2c2ccc(OC)cc2)cc1 (stereo not given) was read as Mdm2-MdmX inh inactive, Shn3 inh set2 inactive, 697 NFkB inh inactive, Gli-Sufu block inactive and Jurkat NFkB inh inactive.
